Rows were chosen to be rich in hits. Some 19% of all compounds tested hit in one or more screens of this group.
HT1080 IDH1KD tx: qHTS for induction of synthetic lethality in tumor cells producing 2HG: qHTS for the HT-1080-IDH1KD cell line; HT-1080 IDH1 knockdown viability, ATP luminescence, 48 h; 2% of 360,000 active; Potency, µM (series often up to 46.1 µM), without a hit: at the top dose activity, negative = toxicity, usual class: cytotoxic;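 note: 0% = DMSO wells and -100% = cell-free medium wells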
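In this qHTS, HT-1080 cells depleted of IDH1 are exposed for 48 h at 37 °C to compound titrations. Toxicity is scored from CellTiter-Glo luminescence, with DMSO as full viability and medium alone as none.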
KB-3-1 tox: qHTS assay for MDR1-selective chemotherapeutics: Primary screen using the parental adenocarcinoma cell KB-3-1 | KB-3-1 viability, CellTiter-Glo ATP luminescence, 72 h | Potency, µM (doses to about 46.1 µM), most hits filed as cytotoxic | 1.4% of 400,000 active; note: nearly all actives have a fitted effect of over 60% in size
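Multi-concentration cytotoxicity screen in KB-3-1 cells grown in DMEM lacking phenol red with 10% FBS. After 72 h at 37 °C with compound, ATP-dependent luminescence was recorded.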
DT40 TDP1 no CPT: qHTS for Inhibitors of human tyrosyl-DNA phosphodiesterase 1 (TDP1): qHTS in cells in absence of CPT; DT40 Tdp1-/- hTDP1 cells, no CPT, ATP luminescence, 48 h; Potency, µM (highest dose often 46.2 µM), inactives show at the highest dose activity change, negative = growth inhibition, most hits filed as inhibitors; 15% of 420,000 active; AID 686978, 2013; note: nearly all actives have a fitted effect of over 55% in size
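Growth kinetics read by CellTiter-Glo luminescence after ≥48 hr at 37 °C. Cells: DT40 Tdp1-/- stably carrying human TDP1, 400 per well, compound exposure in the absence of CPT (DMSO vehicle).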
DT40 TDP1 CPT: qHTS for Inhibitors of human tyrosyl-DNA phosphodiesterase 1 (TDP1): qHTS in cells in presence of CPT. 12% of 420,000 active. Potency, µM (highest dose often 46.2 µM), inactives show at the top dose activity change, negative = growth inhibition, usual class: inhibitors. chicken DT40 Tdp1-/-;hTDP1 cells + 20 nM CPT, ATP luminescence, 48 h; note: nearly all actives have a fitted effect of over 55% in size
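Chicken DT40 Tdp1-/- cells stably complemented with human TDP1 were seeded at 400 cells/well in medium containing 20 nM camptothecin, exposed to pin-transferred compounds, and grown at 37 °C for at least 48 hr. Viability was read as ATP luminescence.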
KB-V1 MDR tox: qHTS assay for MDR1-selective chemotherapeutics: Primary screen using the drug-selected MDR subline cells KB-V1; 3.4% of 400,000 active; Potency, µM (highest dose often 46.1 µM), hits mostly cytotoxic; KB-V1 MDR cells viability, CellTiter-Glo, 72 h; note: nearly all actives have a fitted effect of over 60% in size
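qHTS viability screen in drug-selected KB-V1 MDR cells: 72 h compound treatment at 37 degrees C, ATP luminescence end point.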
HT1080-NT tox: qHTS for induction of synthetic lethality in tumor cells producing 2HG: qHTS for the HT-1080-NT fibrosarcoma cell line; 1.6% of 360,000 active; HT-1080-NT fibrosarcoma viability, CellTiter-Glo ATP luminescence, 48 h; Potency, µM (titrated, usually from 46.1 µM), for the others: at the top dose activity, negative = less viability, hits mostly cytotoxic;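 note: NT is the 2HG producing partner of a matched IDH1 knockdown line; 0% = DMSO-treated cells and -100% = media-only wells without cells; nearly all actives have a fitted effect of over 55% in size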
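HT-1080-NT; 750 cells/well; 5% FBS RPMI; 48 h compound, 37 degrees C; CellTiter-Glo luminescence; curve fitting and curve-class assignment.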
* marks the source's active call; other numbers are inactive results; ! = repeats disagree. Calls come from the whole dose curve; as a rule, active = well fitted curve in the direction sought with a large enough effect; inconclusive = small, poorly fitted or top-dose-only effect, or another doubt; inactive = no such curve, though single readings can be large; an effect the other way counts as inactive or inconclusive. Unless noted, % is set by controls: 0 for no effect and ±100 for the full control effect; potency is the fitted concentration of half-maximal effect.

How did COc1ccc(C(=O)Oc2c(CN3CCOCC3)cc(Cl)c3cccnc23)cc1OC do in these assays?
HT1080 IDH1KD tx: 10%; KB-3-1 tox: inconclusive; DT40 TDP1 no CPT: 5.6µM*; DT40 TDP1 CPT: 5µM*; KB-V1 MDR tox: inconclusive; HT1080-NT tox: 21%

Results for CCOP(=O)(OCC)Oc1cc(C)c(N(C)C)c(C)c1 ?
HT1080 IDH1KD tx: -30%; KB-3-1 tox: inactive; DT40 TDP1 no CPT: inconclusive; DT40 TDP1 CPT: -29%; KB-V1 MDR tox: inactive; HT1080-NT tox: -27%

What do the screens show for `O=C(C1CC(=O)N(c2ccc(F)c(Cl)c2)C1)N1CCC2(CC1)OCCO2` (stereo unspecified)?
HT1080 IDH1KD tx: 17%; KB-3-1 tox: inactive; DT40 TDP1 no CPT: -29%; DT40 TDP1 CPT: inconclusive; KB-V1 MDR tox: inactive; HT1080-NT tox: -4%

What do the screens show for `O=C(c1ccc(Cl)cc1)C1CCCN(Cc2ccc3nonc3c2)C1` (stereo unspecified)?
HT1080 IDH1KD tx: -16%; KB-3-1 tox: inactive; DT40 TDP1 no CPT: inconclusive; DT40 TDP1 CPT: 16µM*; KB-V1 MDR tox: inactive; HT1080-NT tox: -3%

Results for Cc1ccsc1C(=O)C1CCCN(Cc2c(C)nn(C(C)C)c2C)C1 (stereo unspecified) ?
HT1080 IDH1KD tx: 7%; KB-3-1 tox: inactive; DT40 TDP1 no CPT: -15%; DT40 TDP1 CPT: -15%; KB-V1 MDR tox: inactive; HT1080-NT tox: 0%

Results for Brc1ccccc1Cn1c(-c2cncs2)nc2ccccc21 ?
HT1080 IDH1KD tx: -22%; KB-3-1 tox: inconclusive; DT40 TDP1 no CPT: 16µM*; DT40 TDP1 CPT: inconclusive; KB-V1 MDR tox: inactive; HT1080-NT tox: -8%

What do the screens show for `CN(C)c1ccc([P+](=O)c2ccc(N(C)C)cc2)cc1`?
HT1080 IDH1KD tx: 2%; KB-3-1 tox: inactive; DT40 TDP1 no CPT: 21µM*; DT40 TDP1 CPT: inconclusive; KB-V1 MDR tox: inconclusive; HT1080-NT tox: 4%

Results for Cc1ccc(C(=O)c2cn(CC(=O)Nc3ccc(C(C)C)cc3)c3nc(C)ccc3c2=O)cc1 ?
KB-3-1 tox: inactive; DT40 TDP1 no CPT: 6.5µM*; DT40 TDP1 CPT: 6.5µM*; KB-V1 MDR tox: inactive

How did O=C(NCNC(=O)NC1C(=O)NC(=O)N1CO)NC1C(=O)NC(=O)N1CO (stereo unspecified) do in these assays?
HT1080 IDH1KD tx: 15%; KB-3-1 tox: inactive; DT40 TDP1 no CPT: 3%; DT40 TDP1 CPT: 2%; KB-V1 MDR tox: inactive; HT1080-NT tox: -4%

What do the screens show for `Cc1ccc(S(=O)(=O)N[C@@H](CCCCN)C(=O)CCl)cc1`?
HT1080 IDH1KD tx: -28%; KB-3-1 tox: inactive; DT40 TDP1 no CPT: 8.4µM*!; DT40 TDP1 CPT: 8.4µM*!; KB-V1 MDR tox: inactive; HT1080-NT tox: -14%

What do the screens show for `O=C1CCCC2[C@@H]3CCCN4CCC[C@@H](CN12)C34` (stereo partly specified)?
DT40 TDP1 no CPT: 3%; DT40 TDP1 CPT: -3%

What do the screens show for `Cc1ccc(Cn2nnnc2CN2CCC(n3nnc4cc(C(F)(F)F)ccc43)CC2)cc1`?
HT1080 IDH1KD tx: inconclusive; KB-3-1 tox: inactive; DT40 TDP1 no CPT: 21µM*; DT40 TDP1 CPT: inconclusive; KB-V1 MDR tox: inconclusive; HT1080-NT tox: inconclusive

How did COC(=O)C1=C(c2ccc(C(C)=O)cc2)C[C@@H]2CC[C@H]1N2C(=O)NCc1ccco1 do in these assays?
HT1080 IDH1KD tx: 5%; KB-3-1 tox: inactive; DT40 TDP1 no CPT: 15%; DT40 TDP1 CPT: -3%; KB-V1 MDR tox: inactive; HT1080-NT tox: -2%

How did CCOC(=O)Cn1cc(C(=O)c2ccccc2F)c2ccccc21 do in these assays?
HT1080 IDH1KD tx: 4%; KB-3-1 tox: inactive; DT40 TDP1 no CPT: -20%; DT40 TDP1 CPT: inconclusive; KB-V1 MDR tox: inactive; HT1080-NT tox: 5%
